In PubChem BioAssay (NCI) one finds growth data, which are given here for 40 compounds.

Structures are written as SMILES. The panel holds about 83,000 compounds, 20% with a hit somewhere; the sample as a whole holds those more often.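 Step 1: grow cells in 96-well plates. Step 2: add test compound at a single concentration. Step 3: incubate 48 h. Step 4: record percent growth.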 Unmarked numbers belong to inactive results. Active and inactive are the calls of the source. How the source made its calls: active means growth percent below 10; inactive means the rest.

This experiment deals with HL-60(TB) leukemia. The experiment is described as follows: NCI-60 one-dose screen, 48 h (100 = growth as untreated, 0 = no growth, -100 = all killed). Conditions: 10 µM unless noted.
On to `CCOc1ccccc1/C=N\N=C(N/N=C/c1ccccc1OCC)N/N=C/c1ccccc1OCC`, for which the growth was 11.9%. For `Cc1nc(N)[nH]c(=O)c1C`, the growth was 218%. With `O=CN/N=C/c1ccc(Cl)c([N+](=O)[O-])c1` the figure was 11.1%; with `COc1ccc(-c2c(C#N)cnc(N)c2-c2nc3cc(C)c(C)cc3[nH]2)cc1`, 89.4%; with `CCCCC/C=C/C/C=C/CCCCCCCC1=NC(C)(C)CN1C(C)C`, 13.7%. For `O=S(=O)(Cc1ccc(Cl)cc1Cl)c1ccc(Cl)cc1` the value was 10.5%. Consider `N#CN1CC[C@H](C(=O)Nc2ncc(-c3ccncc3)s2)C1`, for which the growth was -28.5% (active). For `O=C1Nc2ccc(F)cc2/C1=C/c1nc(-c2ccc(F)cc2)n2ccccc12` the value was 103%; for `Cc1nc(Nc2ccc(NC(=S)Nc3ccccc3)cc2)nc2nc(Nc3ccc(S(=O)(=O)O)cc3)[nH]c(=O)c12`, 132%. In the case of `CC[C@H](Nc1nc(C)nc(N)c1C#N)c1nc2cccc(NCc3ccc(C(=O)NO)cc3)c2c(=O)n1-c1ccccc1`, the growth is -30.5% (active). With `O=C([C@H]1C[C@H]1c1ccc(S(F)(F)(F)(F)F)cc1)N1CCN(c2cc(Cl)ccc2C(F)(F)F)CC1` the figure was 83.5%; with `O=S(=O)(Oc1ccc(Br)cc1)c1ccc(Cl)cc1`, 85.3%; with `O=C(Nc1cccc(Cl)c1)Oc1c(Br)c(Br)c(Br)c(Br)c1Br`, 88.4%. On to `COc1ccc(/C=C2\CCC/C(=C\c3ccc(OC)c(OC)c3)C2=O)cc1OC`, for which the growth was 3.46% (active).

On to `CCN(CC)CC(=O)N(CC)c1ccc(C)c(Cl)c1`, for which the growth was 71.7%. Turning to `O=S(=O)(NCCNc1cc(-c2cn(-c3ccccc3)nc2-c2cccc(O)c2)ccn1)c1ccc(F)cc1`, the growth is 6.88% (active). `O=C(/C(=C\c1c(-c2ccccc2)[nH]c2ccccc12)S(=O)(=O)c1ccccc1)c1ccccc1`: the growth was -18.2% (active). On to `CN(C)CCS(=O)(=O)CCN(C)C`, for which the growth was 110%. `C#CCn1cnc2cnc(Nc3cccc(NC(=O)C=C)c3)nc21`: the growth is 8.32% [6.25 µM] (active).

As for `CCCCCCCCCCCCOc1ccccc1C=O`, the growth is 89.9%. With `COc1cc2c(Nc3ccc(Br)cc3F)ncnc2cc1OCC1CCN(C)CC1` the figure was 0.964% (active). As to `CC(=O)Nc1cccc(-n2c(=O)n(C3CC3)c(=O)c3c(Nc4ccc(I)cc4F)n(C)c(=O)c(C)c32)c1`, the growth was 27.1%.

For `CC(=O)OCC1SC(OC(C)=O)C(NC(=O)/C=C/CCl)C(OC(C)=O)C1OC(C)=O` (stereo not given), the growth is 79.9%.

Take `CCCN(CCC)c1ccc(/C=C/c2ccc3cc(OCC)ccc3n2)cc1`: the growth was 54.3%.

Take `COc1ccc(N2CCN(c3ccc(NC4=C(Cl)C(=O)c5ncccc5C4=O)cc3)CC2)cc1`: the growth was 53%.

Turning to `COC(=O)C1=C(C)C(=O)CC1`, the growth is 86.7%.

Regarding `CCCCn1c(=O)[nH]c2c(c1=O)C(c1ccc(Cl)cc1)c1c([nH]c(=O)n(CCCC)c1=O)N2`, the growth is 99.2%.

Consider `Cc1nc(C)c(C)nc1C`, for which the growth was 73.9%. Regarding `COc1nc(OC)nc(-c2cc(-c3cc(OC)c(OC)c(OC)c3)no2)n1`, the growth is 95.2%.

For the compound `Cc1cccc(NC(=O)c2sc3nc4c(cc3c2N)C(=O)CCC4)c1`, the growth is 6.14% (active).

With `COc1ccc(-c2cc(/C=C/C(=O)c3ccc(OC)c(OC)c3)[nH]n2)cc1`, the growth is -43.7% (active).

Take `CSCc1ncc(-c2ccc(C(F)(F)F)cc2)c(NC2CCCCCC2)n1`: the growth was 20.7% [25 µM]. `N=C(c1ccccc1)N(Cc1ccccc1)Cc1ccccc1`: the growth was 82.6%. For `CCOC(=O)CCCCCCCCC(=O)OCC`, the growth was 97.4%. `CCCC(CCC)Oc1ccc(CCCC2=C(O)c3ccccc3C(=O)C2=O)cc1`: the growth was 37.5%. As to `C=C(C)[C@@H]1CC[C@]2(COC(=O)c3ccccc3C(=O)O)CC[C@]3(C)[C@H](CC[C@@H]4[C@@]5(C)CC[C@H](OC(=O)c6ccccc6C(=O)O)C(C)(C)[C@@H]5CC[C@]43C)[C@@H]12`, the growth is 37.8% [100 µM]. Turning to `O=C1c2ccccc2C(=O)c2c(Nc3ccc(CCO)cc3)ccc(O)c21`, the growth is 83.9%.

On to `CCCCCCCC/C=C\CCCCCCCCOc1ccccc1CC(=O)NCC[N+](C)(C)C`, for which the growth is 67%.

As to `Cc1nc2c(nnn2-c2ccccc2)c2nc(-c3ccccc3)oc(=O)c12`, the growth was 109%.

For the compound `O=C(CSc1ncc(-c2ccccc2)n1-c1ccccc1)Nc1ccc(-c2nc3ccccc3s2)cc1`, the growth was 100%.
